STAT1 activator: STAT1 signaling activators, primary screen, cell-based, HTS, luciferase reporter; NIH 3T3 STAT1-luciferase reporter, IFN-gamma, luminescence; 100% = IFN-gamma alone, no compound; activation (% of control), % at 5.5 µM; hit rate 2.6% among 200,000; AID 932, 2007;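 active = activation above the screen-wide mean activation plus 3 SD, cut at about 130% in these data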;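 note: raw ratio to IFN-gamma control signal so 100% means no change and 0% no light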
APP 5'UTR act: activators of APP 5'UTR luciferase reporter, primary screen, SH-SY5Y cells. SH-SY5Y APP 5'UTR luciferase reporter, luminescence; zero percent = DMSO vehicle wells. activation, % at 2 µM. hit rate 1% among 190,000. AID 1276, 2008;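 active = activation above a set limit, based on mean plus 3 SD of controls, cut at about 140% in these data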
NF-kB neuron act: activators of NF-kB expression in neurons, primary screen, cell-based, HTS. fold change at 12.5 µM. human neuronal cells, NF-kB reporter expression; hits give high values. hit rate 1.6% among 190,000; in the data active = fold change above about 3.3
Wee1 degr inh: Wee1 degradation inhibitors, primary screen, cell-based, HeLa, Wee1K328M-luciferase, luminescence. Wee1-like protein kinase (Homo sapiens), P30291. HeLa Luc-Wee1K328M stability; 100% = proteasome inhibitor MG132 effect. reporter increase, % at 5 µM. hit rate 1.2% among 220,000;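 active = activation above the mean of all tested compounds plus 3 SD, set per screening run, cut at about 8.8% in these data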;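 note: cells exposed to compound for 20 h before luminescence read; 0% = DMSO alone and 100% = MG132 at 30 µM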
Target sequence (P30291 whole entry K328M): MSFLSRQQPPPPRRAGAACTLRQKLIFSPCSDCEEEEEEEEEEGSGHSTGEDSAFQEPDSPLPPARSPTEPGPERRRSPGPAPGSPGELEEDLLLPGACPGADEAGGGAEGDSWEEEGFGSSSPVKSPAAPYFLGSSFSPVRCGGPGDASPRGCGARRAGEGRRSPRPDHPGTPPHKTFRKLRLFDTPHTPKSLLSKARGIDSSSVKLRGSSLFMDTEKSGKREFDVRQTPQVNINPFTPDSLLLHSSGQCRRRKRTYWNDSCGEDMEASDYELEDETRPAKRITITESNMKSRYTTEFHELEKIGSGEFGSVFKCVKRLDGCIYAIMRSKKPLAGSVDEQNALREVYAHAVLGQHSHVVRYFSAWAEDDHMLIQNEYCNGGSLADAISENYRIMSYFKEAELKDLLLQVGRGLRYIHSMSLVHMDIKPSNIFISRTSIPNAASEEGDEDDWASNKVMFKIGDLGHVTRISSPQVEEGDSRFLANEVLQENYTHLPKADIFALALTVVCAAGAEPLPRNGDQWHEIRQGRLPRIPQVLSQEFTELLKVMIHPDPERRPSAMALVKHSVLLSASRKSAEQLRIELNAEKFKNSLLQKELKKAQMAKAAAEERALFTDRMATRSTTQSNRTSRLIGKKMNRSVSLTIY
Hsp70 activator: Hsp70 transcriptional activators, primary screen, cell-based, HeLa, Hsp70 promoter luciferase, luminescence, 10 µM | AID 1203, 2008 | HeLa Hsp70 promoter luciferase reporter; scaled: vehicle 0, proteasome-inhibitor control 100% | activation, % at 10 µM | hit rate 0.04% among 200,000;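 active = activation above the mean across all tested compounds plus 3 SD, cutoff set per campaign, cut at about 5.5% in these data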;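 note: 100% = MG132 at 30 µM as the positive control and 0% = DMSO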
APP transl inh: inhibitors of APP translation via 5'UTR reporter, primary screen, APP 5'UTR luciferase, SH-SY5Y cells. AID 1285, 2008. hit rate 0.82% among 190,000. SH-SY5Y APP 5'UTR-luciferase reporter, luminescence. inhibition, % at 2 µM;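 active = inhibition above a set limit, derived from the sample mean plus 3 SD, cut at about 45% in these data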
An asterisk follows results filed as active; / = no result given. Only some compounds are listed: those with a hit (about 4.8% of all), similar ones and a draw of the others.

SMILES	STAT1 activator	APP 5'UTR act	NF-kB neuron act	Wee1 degr inh	Hsp70 activator	APP transl inh
CC(C)C(=O)N1CCN(C2=NS(=O)(=O)c3ccccc32)CC1	103	-3	1.3	-1	0	3
CC(C)CNS(=O)(=O)c1ccc(CCC(=O)N2CCN(c3ccc(F)cc3)CC2)cc1	69	4	0.86	6	0	-4
O=[N+]([O-])c1ccc2cn[nH]c2c1	110	12	1.1	-3	0	-12
Cc1cccc(NC(=O)CSc2nnc(-c3ccccc3C)o2)c1	105	151*	4.7*	-1	0	-151
Cc1ccc(C(=O)COC(=O)CCC(=O)Nc2cc(Cl)ccc2Cl)cc1[N+](=O)[O-]	98	1	0.99	2	0	0
O=C(c1cccc2ccccc12)C1CCCN(C(=O)C2CCOCC2)C1 (configuration not stated)	/	/	/	4	/	/
CN1CCN(C(=S)c2ccc(-c3cccc([N+](=O)[O-])c3)o2)CC1	/	/	/	10*	/	/
CN=c1scc(-c2c[nH]c3ccccc23)n1C	92	-5	1	12*	0	5
CCN(CC(=O)NCc1ccccc1Cl)CC(=O)Nc1c(F)cccc1F	/	/	/	9.5*	/	/
O=C(c1ccc(C(F)(F)F)cc1)C1CCCN(C(=O)CN2C(=O)CSC2=O)C1 (configuration not stated)	113	13	1.7	9.8*	0	-13
CCOC(=O)c1c(NC(=O)CSc2cccc[n+]2[O-])sc(C(=O)Nc2ccccc2)c1C	103	49	1.6	-2	0	-49
O=C(Nc1ccccc1NC(=O)c1csnn1)c1csnn1	98	21	1.1	-3	0	-21
Cc1cc(C)n2nc(C(=O)Nc3ccc4c(c3)OCO4)cc2n1	129*	100	3.3*	0	0	-100
Cc1ccc(C(c2sc3nc(C)nn3c2O)N2CCN(c3ccccc3F)CC2)cc1 (configuration not stated)	106	13	1	0	0	-13
O=C(/C=C\c1ccccc1)Nc1nccs1	118	168*	6.5*	8	0	-168
Nc1c(Br)cc2oc(-c3ccccc3)nc2c1Br	112	100	3.4*	0	0	-100
Oc1c(C(Nc2nc3ccccc3s2)c2ccco2)ccc2cccnc12 (configuration not stated)	101	-69	1.3	1	0	68*
O=[N+]([O-])c1cc(CN2CCN(c3cccc(C(F)(F)F)c3)CC2)c2cccnc2c1O	111	-65	0.89	4	0	65*
NC(=O)c1c(NC(=O)c2cccnc2)sc2c1CCCC2	134*	28	1.8	5	0	-28
COc1ccccc1C1=NOC(COc2ccc3c(C)cc(=O)oc3c2)C1 (configuration not stated)	/	/	/	2	/	/
Cc1ccccc1-c1cc(-c2ccccc2O)on1	102	197*	9.7*	-1	0	-197
Cc1nn(C)c(Cl)c1/C=N/OC(=O)c1ccc(F)cc1	103	14	1.1	8	-1	-14
COc1ccc(C(=O)Nc2ccc3c(c2)OCCO3)cc1	92	156*	6*	0	0	-156
CCOC(=O)c1sc2nc(C)cc(C)c2c1NC(=O)c1ccco1	94	7	0.9	-4	0	-7
O=[N+]([O-])c1ccc(OCc2cnc(Cl)s2)cc1	106	12	1.1	0	0	-12
SMILES	STAT1 activator	APP 5'UTR act	NF-kB neuron act	Wee1 degr inh	Hsp70 activator	APP transl inh
Nc1ccccc1Oc1ccc2ccccc2c1	113	12	1.5	-2	0	-12
O=c1oc(/C=C/c2ccccc2)nc2sc3c(c12)CCC3	114	9	2	2	0	-9
c1ccc2c(c1)ncn2-c1ncnc2sc3c(c12)CCCC3	98	15	1.7	7	0	-15
CCC(=O)Nc1cc(C(=O)O)ccc1S(=O)(=O)c1ccc(C)cc1	104	-5	1.3	-2	0	5
CN1N=C(C(=O)Nc2ccc3c(c2)CCC3)CCC1=O	132*	24	1.7	3	0	-24
CN1CCS/C1=C\C=C1/SC(=S)N(CC(=O)O)C1=O	97	-3	1.1	-1	-1	3
CC(C)(SC(=S)N1CCOCC1)C(=O)O	104	22	1.1	-3	0	-22
N#Cc1nc(-c2ccc(Cl)cc2)oc1NCC1CCCO1 (configuration not stated)	116	29	2.1	11*	0	-29
CNC(=O)c1ccc(-c2ccc(OC)cc2)s1	138*	99	4.6*	3	0	-99
O=c1c(N=Nc2ccc(O)cc2)c(-c2ccccc2)[nH]n1-c1ccc([N+](=O)[O-])cc1	98	-20	0.92	1	0	20
CCCCN1C(=O)C(=O)N(c2ccccc2)C1=S	135*	87	3.4*	-3	0	-87
Clc1ccc(-c2nnc(SCc3ccon3)o2)c(Cl)c1	141*	144*	9.7*	4	0	-144
CCOc1c(Br)cc(CNc2ccc3c(c2)OCCO3)cc1OC	96	-94	0.94	6	0	94*
O=C1CCCCC1Sc1nnc(Nc2ccccc2)s1 (configuration not stated)	144*	58	3.1	8.9*	0	-58
CN(C)CCCN=c1cc(-c2ccccc2)oc2ccc(Cl)cc12	148*	129	1.5	3	0	-129
Cc1cc(C)c2c(N)c(C(=O)c3ccc(Cl)cc3)sc2n1	104	25	1.2	1	0	-25
Cc1cc(N/N=C/c2cccc(F)c2)nc(NCc2ccccc2)n1	/	/	/	-1	/	/
Cc1ccc(CCC(=O)Nc2ncc(Cc3cccc(Cl)c3Cl)s2)o1	108	-96	1.4	-2	0	96*
Cc1ccc(Nc2nc(N)c([N+](=O)[O-])c(NCc3ccco3)n2)cc1C	139*	50	1.2	3	0	-50
CCCOc1ccc(-c2nnc(-c3cccs3)o2)cc1	117	46	5.2*	1	0	-46
CCC(=O)Nc1ccc(C(=O)OCc2ccccc2)cc1	132*	24	1.3	5	0	-24
COc1cccc(/C=N/Nc2nc3ccccc3[nH]2)c1O	/	/	/	-2	/	/
COc1ccc(OC)c(Nc2nc(NCc3ccco3)nc(N)c2[N+](=O)[O-])c1	/	/	/	8.9*	/	/
